# From PubChem BioAssay (Tox21)
# Inconclusive results are not listed. Entries that show only a call come without a potency. Unmarked numbers belong to inactive results. The source made the active and inactive calls. Unless noted, calls come from the whole dose curve; as a rule, active = well fitted curve in the direction sought with a large enough effect in the repeat runs; inconclusive = weak or mixed curves; inactive = no such curve, though single readings can be large; an effect the other way counts as inactive or inconclusive.
# Key:
# [1] = qHTS assay to identify aromatase inhibitors - cell viability counter screen (AID 743084);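 note: cells stimulated with testosterone during compound exposure; nearly all actives have a fitted effect of over 55% in size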
# [2] = target: Aryl hydrocarbon receptor (Homo sapiens) (UniProt P35869); test: qHTS assay to identify small molecule that activate the aryl hydrocarbon receptor (AhR) signaling pathway (AID 743085); note: nearly all actives have a fitted effect of over 15% in size; note: potency is the fitted concentration of half-maximal effect;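 for activation: HG2L7.5c1 human HepG2 liver cells with stably integrated DRE-driven firefly reporter; series mostly up to about 70 µM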
# In short: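 24 h compound exposure, 37C, HepG2-derived HG2L7.5c1 cells with DRE-responsive luciferase. Readouts: fluorescence viability, then luminescence at room temperature after 30 min.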
# [3] = qHTS assay to identify small molecule that activate the aryl hydrocarbon receptor (AhR) signaling pathway - cell viability counter screen (AID 743086);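 note: HepG2 liver cells carrying the AhR DRE luciferase reporter; series mostly up to about 70 µM; nearly all actives have a fitted effect of over 45% in size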
# In short: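 HepG2-AhR-luc (HG2L7.5c1) cells, 4000/well, treated 24 h at 37 C with compound; viability measured as CellTiter-Fluor fluorescence after 30 min in the same wells as the luciferase read.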
# [4] = target: Peroxisome proliferator-activated receptor gamma (Homo sapiens) (UniProt P37231); test: qHTS assay to identify small molecule agonists of the peroxisome proliferator-activated receptor gamma (PPARg) signaling pathway (AID 743094; active = well fitted activation curve with a large enough effect in the signal ratio in the repeat runs, not every such curve was filed as active; the % refers to the signal ratio)
# In short: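 Cell-based bla reporter, HEK293H background, PPARg-driven UAS. Pre-incubation 5 h, 37C, 5% CO2. Compound 17 h, 37C. Substrate 1 h RT; fluorescence.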
# [5] = target: Peroxisome proliferator-activated receptor gamma (Homo sapiens) (UniProt P37231); test: qHTS assay to identify small molecule antagonists of the peroxisome proliferator-activated receptor gamma (PPARg) signaling pathway (AID 743191; calls by dose curve; note: series mostly up to about 63 µM; nearly all actives have a fitted effect of over 30% in size)
# In short: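 GeneBLAzer PPARg UAS-bla HEK293H cells, 5 h post-plating, exposed to compounds 17 h at 37C. LiveBLAzer B/G FRET substrate added for 1 h at room temperature; beta-lactamase reporter read by fluorescence intensity.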
# [6] = qHTS assay to identify small molecule antagonists of the peroxisome proliferator-activated receptor gamma (PPARg) signaling pathway - cell viability counter screen (AID 743194); note: nearly all actives have a fitted effect of over 55% in size
# In short: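 Cytotoxicity counter screen in PPARg-bla HEK293H cells, same wells as reporter assay. Compounds plus 50 nM rosiglitazone (final) for 17 h at 37 C, then viability read by CellTiter-Glo luminescence.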
# [7] = qHTS assay for small molecule agonists of the antioxidant response element (ARE) signaling pathway (AID 743202; active = well fitted activation curve with a large enough effect in the signal ratio in the repeat runs, not every such curve was filed as active; the % refers to the signal ratio)
# In short: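 HepG2 ARE-bla reporter line, 2,000 cells/well; 5 h preincubation 37 C/5% CO2; compound (DMSO) 16 h 37 C; B/G FRET substrate 2 h RT; fluorescence intensity.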
# [8] = qHTS assay for small molecule activators of the heat shock response signaling pathway - cell viability counter screen (AID 743209); note: nearly all actives have a fitted effect of over 50% in size
# In short: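 Same-well multiplex: after 2.5 h room-temperature incubation with LiveBLAzer B/G substrate and fluorescence reading, CellTiter-Glo reagent was added to HSE-bla HeLa cells that had received compound for 5 h at 37 C; luminescence read after 30 min.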
# [9] = qHTS assay for small molecule activators of the heat shock response signaling pathway (AID 743210; active = well fitted activation curve with a large enough effect in the signal ratio in the repeat runs, with a control signal flat, not every such curve was filed as active; the % refers to the signal ratio;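 note: HeLa cells with beta-lactamase reporter driven by heat shock elements; series mostly up to about 63 µM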)
# In short: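 Beta-lactamase reporter read-out: FRET substrate fluorescence after 2.5 h at RT, following 5 h compound treatment at 37 C of HeLa cells carrying HSE-driven bla reporter; quantitative HTS format.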
# [10] = qHTS assay to identify small molecule agonists of the peroxisome proliferator-activated receptor delta (PPARd) signaling pathway - cell viability counter screen (AID 743211); note: nearly all actives have a fitted effect of over 55% in size
# In short: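 Luminescent ATP viability assay (CellTiter-Glo, 30 min RT) in UAS-bla HEK293H cells carrying the PPAR delta reporter construct, 3000 cells/well, after a 17 h compound treatment at 37 C.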
# [11] = target: Peroxisome proliferator-activated receptor delta (Homo sapiens) (UniProt Q03181); test: qHTS assay to identify small molecule agonists of the peroxisome proliferator-activated receptor delta (PPARd) signaling pathway (AID 743212; calls by dose curve)
# In short: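 Read-out: beta-lactamase FRET fluorescence after 2 h room-temperature incubation with LiveBLAzer B/G substrate. Cells were HEK293H carrying a UAS-bla reporter for PPARd, treated at 37 C with DMSO-dissolved compounds.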
# [12] = qHTS assay to identify small molecule antagonists of the peroxisome proliferator-activated receptor delta (PPARd) signaling pathway - cell viability counter screen (AID 743213); note: nearly all actives have a fitted effect of over 50% in size
# In short: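 HEK293H cells with the PPARd UAS-bla reporter, co-treated 17 h at 37 C with compounds and L165041 (300 nM final), were lysed with CellTiter-Glo. Luminescence indicated viable cell content.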
# [13] = target: Peroxisome proliferator-activated receptor delta (Homo sapiens) (UniProt Q03181); test: qHTS assay to identify small molecule antagonists of the peroxisome proliferator-activated receptor delta (PPARd) signaling pathway (AID 743215; active = well fitted inhibition curve with a large enough effect in the signal ratio in the repeat runs, not every such curve was filed as active; the % refers to the signal ratio;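 note: cells stimulated with agonist L165041 at 300 nM final during compound exposure; series mostly up to about 62 µM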)
# In short: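 Fluorescence from cleaved LiveBLAzer B/G FRET substrate (2 h, room temperature) reports PPARd-driven beta-lactamase in HEK293H UAS-bla cells. Cells had been treated 17 h at 37 C with compound plus 300 nM final L165041.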
# [14] = qHTS assay to identify small molecule agonists of the farnesoid-X-receptor (FXR) signaling pathway - cell viability counter screen (AID 743218); note: nearly all actives have a fitted effect of over 45% in size
# In short: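 Readout: CellTiter-Glo luminescence, 30 min RT, multiplexed after the FXR-bla FRET reading. HEK 293T FXR-UAS-bla cells received compound 5 h post-plating and were incubated 16 h at 37 C.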
# [15] = qHTS assay to identify small molecule antagonists of the farnesoid-X-receptor (FXR) signaling pathway - cell viability counter screen (AID 743221; active = well fitted cell-killing curve with a large enough effect in the repeat runs, not every such curve was filed as active; note: nearly all actives have a fitted effect of over 50% in size)
# In short: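 In GeneBLAzer FXR-UAS-bla HEK 293T cells stimulated with 50 uM chenodeoxycholic acid (final), compounds acted for 16 h at 37 C. Viability was assessed afterwards by CellTiter-Glo luminescence.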
# [16] = target: Vitamin D3 receptor (Homo sapiens) (UniProt P11473); test: qHTS assay to identify small molecule antagonists of the vitamin D receptor (VDR) signaling pathway (AID 743223; active = well fitted inhibition curve with a large enough effect in the signal ratio in the repeat runs, not every such curve was filed as active; the % refers to the signal ratio)
# In short: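 Agonist 1alpha,25-dihydroxyvitamin D3 (3 nM in well) was added with each compound to VDR-bla cells preincubated 4 h. Cells stood 16 h at 37C, then FRET substrate 2 h at room temperature; fluorescence intensity recorded.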
# [17] = target: Bile acid receptor (Homo sapiens) (UniProt Q96RI1); test: qHTS assay to identify small molecule antagonists of the farnesoid-X-receptor (FXR) signaling pathway (AID 743217; active = well fitted inhibition curve with a large enough effect in the signal ratio in the repeat runs, not every such curve was filed as active; the % refers to the signal ratio)
# In short: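 FRET fluorescence after 2 h room-temperature LiveBLAzer loading gives the readout. Prior step: FXR-bla HEK 293T cells, seeded and incubated 5 h, received test compounds plus 50 uM final CDCA for 16 h at 37 °C.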
# [18] = target: Bile acid receptor (Homo sapiens) (UniProt Q96RI1); test: qHTS assay to identify small molecule agonists of the farnesoid-X-receptor (FXR) signaling pathway (AID 743220; active = well fitted activation curve with a large enough effect in the signal ratio in the repeat runs, not every such curve was filed as active; the % refers to the signal ratio)
# In short: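 FXR-UAS-bla HEK 293T cells carrying a UAS-driven beta-lactamase reporter were plated for 5 h at 37C/5% CO2, then exposed to DMSO-dissolved Tox21 10K compounds for 16 h at 37C. A LiveBLAzer B/G FRET substrate was loaded for 2 h at room temperature before fluorescence reading.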
# [19] = target: Vitamin D3 receptor (Homo sapiens) (UniProt P11473); test: qHTS assay to identify small molecule agonists of the vitamin D receptor (VDR) signaling pathway (AID 743222; calls by dose curve)
# In short: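 Following 4 h attachment at 37C, VDR-bla cells (2,000 per well) received DMSO-dissolved compounds or controls. After 16 h incubation, LiveBLAzer B/G FRET substrate was added and fluorescence read 2 h later at room temperature.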
# [20] = qHTS assay for small molecule agonists of the antioxidant response element (ARE) signaling pathway - cell viability counter screen (AID 743203; calls by dose curve; note: nearly all actives have a fitted effect of over 55% in size)
# In short: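 Measured in the same wells as the beta-lactamase ARE reporter, this read-out is CellTiter-Glo luminescence from HepG2 ARE-bla cells given compounds for 16 hrs.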
# Sequence of Peroxisome proliferator-activated receptor delta (Homo sapiens) (Q03181 whole entry, looked up): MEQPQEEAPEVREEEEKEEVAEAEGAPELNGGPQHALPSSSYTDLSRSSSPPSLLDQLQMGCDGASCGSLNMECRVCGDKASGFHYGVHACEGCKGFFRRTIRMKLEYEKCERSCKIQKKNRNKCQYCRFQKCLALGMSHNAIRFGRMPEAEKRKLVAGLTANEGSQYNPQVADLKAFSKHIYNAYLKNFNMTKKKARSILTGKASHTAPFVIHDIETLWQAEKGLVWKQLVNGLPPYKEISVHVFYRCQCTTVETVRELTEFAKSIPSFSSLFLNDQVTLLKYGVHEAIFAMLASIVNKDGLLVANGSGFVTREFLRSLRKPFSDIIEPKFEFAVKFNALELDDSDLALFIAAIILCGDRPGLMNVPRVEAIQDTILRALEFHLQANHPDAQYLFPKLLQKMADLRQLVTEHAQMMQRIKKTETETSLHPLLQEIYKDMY
# Sequence of Vitamin D3 receptor (Homo sapiens) (P11473 whole entry, looked up): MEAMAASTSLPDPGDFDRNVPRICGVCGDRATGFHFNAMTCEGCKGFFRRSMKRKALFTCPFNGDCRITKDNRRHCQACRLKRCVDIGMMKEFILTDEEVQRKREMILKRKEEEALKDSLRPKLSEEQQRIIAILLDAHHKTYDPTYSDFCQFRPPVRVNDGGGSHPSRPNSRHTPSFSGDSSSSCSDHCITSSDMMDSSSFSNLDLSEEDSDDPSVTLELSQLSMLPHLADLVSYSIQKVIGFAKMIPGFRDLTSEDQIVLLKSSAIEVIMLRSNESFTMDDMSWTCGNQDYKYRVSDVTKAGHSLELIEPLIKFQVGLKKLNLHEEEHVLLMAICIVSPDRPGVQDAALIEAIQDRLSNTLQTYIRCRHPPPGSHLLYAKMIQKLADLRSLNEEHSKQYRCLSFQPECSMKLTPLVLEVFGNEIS
# Sequence of Aryl hydrocarbon receptor (Homo sapiens) (P35869 whole entry, looked up): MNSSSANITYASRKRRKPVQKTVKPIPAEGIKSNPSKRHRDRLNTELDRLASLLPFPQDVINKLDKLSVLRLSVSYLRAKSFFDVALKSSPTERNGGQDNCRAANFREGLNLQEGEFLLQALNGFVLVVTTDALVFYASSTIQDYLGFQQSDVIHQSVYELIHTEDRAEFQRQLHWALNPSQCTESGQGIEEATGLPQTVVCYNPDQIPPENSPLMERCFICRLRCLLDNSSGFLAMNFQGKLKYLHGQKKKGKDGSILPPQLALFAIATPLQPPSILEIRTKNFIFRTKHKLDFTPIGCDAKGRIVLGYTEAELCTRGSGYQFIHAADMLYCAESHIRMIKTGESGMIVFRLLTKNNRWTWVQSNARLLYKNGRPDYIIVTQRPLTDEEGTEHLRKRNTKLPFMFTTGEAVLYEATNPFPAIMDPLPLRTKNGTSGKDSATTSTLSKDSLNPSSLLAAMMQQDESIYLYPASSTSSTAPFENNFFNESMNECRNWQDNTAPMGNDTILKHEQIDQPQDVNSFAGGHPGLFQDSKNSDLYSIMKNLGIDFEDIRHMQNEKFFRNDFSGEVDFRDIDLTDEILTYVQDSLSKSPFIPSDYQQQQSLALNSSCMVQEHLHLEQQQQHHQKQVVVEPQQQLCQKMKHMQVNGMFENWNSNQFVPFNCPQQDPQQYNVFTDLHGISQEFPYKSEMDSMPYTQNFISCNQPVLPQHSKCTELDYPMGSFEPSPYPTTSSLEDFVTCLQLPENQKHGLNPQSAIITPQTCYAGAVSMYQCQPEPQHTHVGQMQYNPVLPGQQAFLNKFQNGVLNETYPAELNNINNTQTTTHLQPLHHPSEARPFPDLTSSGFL
# Sequence of Bile acid receptor (Homo sapiens) (Q96RI1 whole entry, looked up): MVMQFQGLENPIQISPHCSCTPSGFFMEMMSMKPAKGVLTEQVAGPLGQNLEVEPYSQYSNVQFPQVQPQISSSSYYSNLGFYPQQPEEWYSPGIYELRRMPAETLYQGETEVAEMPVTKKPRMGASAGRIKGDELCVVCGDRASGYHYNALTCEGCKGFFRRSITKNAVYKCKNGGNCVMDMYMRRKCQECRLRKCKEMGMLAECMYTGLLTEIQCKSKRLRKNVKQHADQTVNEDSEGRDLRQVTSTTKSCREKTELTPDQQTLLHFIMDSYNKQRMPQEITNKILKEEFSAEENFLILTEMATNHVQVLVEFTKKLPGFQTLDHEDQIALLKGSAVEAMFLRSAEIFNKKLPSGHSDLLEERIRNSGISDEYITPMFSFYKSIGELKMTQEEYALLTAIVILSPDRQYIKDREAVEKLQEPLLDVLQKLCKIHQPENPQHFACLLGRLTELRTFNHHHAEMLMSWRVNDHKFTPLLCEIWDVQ
# Sequence of Peroxisome proliferator-activated receptor gamma (Homo sapiens) (P37231 whole entry, looked up): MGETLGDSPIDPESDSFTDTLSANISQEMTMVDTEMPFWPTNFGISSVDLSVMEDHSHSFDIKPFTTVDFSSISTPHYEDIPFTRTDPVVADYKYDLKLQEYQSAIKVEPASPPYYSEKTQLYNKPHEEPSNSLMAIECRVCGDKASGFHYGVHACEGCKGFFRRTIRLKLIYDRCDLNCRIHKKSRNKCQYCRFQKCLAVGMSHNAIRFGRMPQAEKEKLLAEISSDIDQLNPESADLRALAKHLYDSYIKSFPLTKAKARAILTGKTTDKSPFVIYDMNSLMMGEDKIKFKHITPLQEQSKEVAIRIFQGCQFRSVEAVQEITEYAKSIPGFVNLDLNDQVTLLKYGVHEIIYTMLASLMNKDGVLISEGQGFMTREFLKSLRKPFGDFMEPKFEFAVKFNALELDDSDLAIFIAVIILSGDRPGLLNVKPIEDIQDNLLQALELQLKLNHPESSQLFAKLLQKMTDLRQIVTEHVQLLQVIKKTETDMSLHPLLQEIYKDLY
Compound,Potency [1],Potency [2],Potency [3],outcome [4],Potency [5],outcome [6],Potency [7],outcome [8],outcome [9],outcome [10],outcome [11],outcome [12],outcome [13],Potency [14],outcome [15],outcome [16],outcome [17],outcome [18],outcome [19],outcome [20]
NC(Cc1c[nH]c2ccccc12)C(=O)O (centres undefined),inactive,21.2 µM (active),inactive,inactive,inactive,inactive,inactive,inactive,inactive,inactive,inactive,inactive,inactive,inactive,inactive,inactive,–,–,–,–
CC(=O)OCC(=O)[C@@]1(O)[C@H](OC(C)=O)C[C@H]2[C@@H]3CCC4=CC(=O)C=C[C@]4(C)[C@@]3(F)[C@@H](O)C[C@@]21C,inactive,inactive,inactive,inactive,inactive,inactive,inactive,inactive,inactive,inactive,–,–,–,inactive,inactive,inactive,inactive,inactive,inactive,–
CCCO,inactive,inactive,inactive,inactive,inactive,inactive,inactive,inactive,inactive,inactive,inactive,–,inactive,inactive,inactive,–,–,–,inactive,–
C[C@H]1O[C@H](O[C@H]2[C@H](O)[C@@H](O)[C@@H](O[C@H]3[C@H](O)[C@@H](O)[C@H](O)O[C@@H]3CO)O[C@@H]2CO)[C@H](O)[C@@H](O)[C@@H]1N[C@H]1C=C(CO)[C@@H](O)[C@H](O)[C@H]1O,inactive,inactive,inactive,inactive,inactive,inactive,inactive,–,inactive,inactive,–,–,–,inactive,inactive,inactive,–,–,inactive,inactive
CN(C1CCCCC1)S(=O)(=O)c1ccccc1N,inactive,inactive,inactive,inactive,inactive,inactive,–,inactive,inactive,inactive,inactive,inactive,inactive,inactive,inactive,inactive,inactive,–,inactive,inactive
CCOC(=O)CCc1ccccc1,inactive,inactive,inactive,inactive,inactive,inactive,inactive,inactive,inactive,inactive,–,inactive,inactive,inactive,inactive,inactive,–,inactive,inactive,–
O=C1CC[C@H](C(=O)N2CCCCC2)N1,inactive,inactive,inactive,inactive,–,inactive,inactive,inactive,–,inactive,inactive,inactive,–,inactive,inactive,–,–,–,–,–
C1CCN2C[C@@H]3C[C@@H](CN4CCCC[C@@H]34)[C@H]2C1,inactive,inactive,inactive,–,–,inactive,inactive,inactive,–,inactive,inactive,–,–,inactive,inactive,inactive,–,–,–,inactive
CCNC(=O)NCCCOc1cccc(CN2CCCCC2)c1,inactive,inactive,inactive,inactive,–,–,inactive,inactive,inactive,inactive,inactive,inactive,–,inactive,inactive,–,–,–,inactive,inactive
CCc1nccnc1C,inactive,inactive,–,inactive,inactive,inactive,inactive,inactive,inactive,inactive,–,inactive,–,inactive,inactive,–,inactive,–,inactive,inactive
Cc1nc2ccccc2c(=O)o1,inactive,inactive,–,inactive,inactive,inactive,inactive,inactive,inactive,inactive,inactive,inactive,inactive,inactive,inactive,–,–,–,–,inactive
CCCCCCCCC(=O)OCC,inactive,inactive,–,inactive,inactive,inactive,inactive,inactive,inactive,inactive,inactive,inactive,–,inactive,inactive,inactive,–,–,–,inactive
